KCNQ2 block: inhibitors of rat KCNQ2 potassium channel; B-score at 10 µM; CHO-K1 KCNQ2, FluxOR thallium flux, 20 min; stronger effect = lower value; O88943; actives 1.1% (n = 310,000);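 active = fluorescence ratio B-score at most minus 3 library SDs, with starting brightness B-score within 2 library SDs, cut at about -5.5 in these data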
KCNQ2 pot: enhances the rat KCNQ2 potassium channel; B-score at 10 µM; actives 0.54% (n = 310,000); O88943; CHO-K1 KCNQ2, FluxOR thallium flux fluorescence; stronger effect = higher value;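 active = fluorescence ratio B-score at least 3 SD of library B-scores, with initial fluorescence B-score within 3 of them, cut at about 5.3 in these data; same plate scores as AID 2156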;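 also: B-score of peak minus minimum over baseline fluorescence ratio after K+ and Tl+ stimulus; positive B-score means potentiation of KCNQ2 with more thallium influx and brighter signal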
Starred values were filed as active, the others as inactive; i = inactive; · = not tested or not shown. This is a sample that favours compounds with a hit; in the whole collection about 1.6% have one here.

SMILES	KCNQ2 block	KCNQ2 pot
Cc1cccc(N2CCN(S(=O)(=O)c3c(C)[nH]c(C)c3C(=O)N3CCCCC3)CC2)c1C	-5.87*	-5.87
COC(=O)c1ccc([C@H](NC(=O)c2ccco2)[C@]2(C)C[C@H]2C2CCCCC2)cc1	-5.98*	-5.98
COc1ccc(OCC(O)CNC(C)c2ccccc2)cc1 (stereo not drawn)	i	0.41
Cc1ccc(CN2CCSc3ccc(C(=O)NC4CCCC4)cc32)cc1	i	·
CC(=O)Nc1ccc(S(=O)(=O)N2CCN=C2SCc2ccccc2C)cc1	i	·
Cc1ccc(-c2nnn(CC(=O)N(CCN3CCOCC3)C(C(=O)NC(C)(C)C)c3ccc(C)o3)n2)cc1 (stereo not drawn)	-6.05*	-6.05
Cc1ccccc1-c1cnn(-c2cccc([N+](=O)[O-])c2)c1N	i	0.71
CC(=O)Oc1ccc([C@@H]2COc3c(ccc4c3C=CC(C)(C)O4)C2)c(OC(C)=O)c1	i	·
COc1ccc(NC(=O)C(=O)NNC(=O)C(C)Oc2ccc(Cl)cc2Cl)cc1 (stereo not drawn)	i	20.1*
Cc1ccc(C)c2[nH]c(=O)c(C(c3nnnn3CCc3ccccc3)N3CCOCC3)cc12 (stereo not drawn)	-5.98*	-5.98
COc1ccc(OC)c(NC(=O)NNC(=O)COc2ccc([N+](=O)[O-])cc2)c1	i	·
CN1CCC/C1=C1/C(=O)N(c2ccccc2)N=C1NC(=O)Nc1cccc(Cl)c1	i	1.35
Cc1ccc(S(=O)(=O)c2nc(-c3ccccc3F)oc2N2CC(C)OC(C)C2)cc1 (stereo not drawn)	i	·
COc1ccccc1N1CC(C(=O)Nc2nnc(SCC(=O)N3CCOCC3)s2)CC1=O (stereo not drawn)	i	·
O=C1c2cccc(OCc3ccc(F)cc3)c2CCN1Cc1ccccc1	-6.55*	-6.55
O=C(CSC1=NCCS1)NC(NC(=O)CSC1=NCCS1)c1ccccc1	i	0.49
Cc1ccc(NC(=S)NCC(C)CSc2ccc(Cl)cc2)cc1 (stereo not drawn)	i	13.3*
Cc1cc(C)c(C)c(OCCNCc2ccccc2)c1	i	·
Cc1cc(N2CCOCC2)ccc1/C=C\[N+](=O)[O-]	-7.06*	-7.06
COc1ccc(N2CCN(C(=O)c3cccc(NC(=O)c4ccco4)c3)CC2)cc1	i	1.37
O=C(NNC(=O)c1ccccc1F)C1=NN(c2ccccc2)C(=O)CC1	i	·
CCOc1cc(C)c(C(C)C)cc1S(=O)(=O)n1cnc(C)c1	i	8.66*
O=C(CCc1nnc(-c2ccsc2)o1)NCc1ccccc1OC(F)(F)F	-6.34*	-6.34
COCCn1cnc2c(c1=O)c1nc3ccccc3nc1n2/N=C/c1cccc(OC)c1	i	·
O=C1CSC(=S)N1N1C(=O)c2cccc([N+](=O)[O-])c2C1=O	i	·
SMILES	KCNQ2 block	KCNQ2 pot
COc1cc(COCC(O)CN2CCc3ccccc3C2)cc(OC)c1OC (stereo not drawn)	i	0.05
N#Cc1nc(COc2ccccc2)oc1N1CCN(c2cccc(Cl)c2)CC1	-5.87*	-5.87
CC(=O)N1CCN(c2ccccc2NC(=O)COc2cc(C)cc(C)c2)CC1	i	·
O=C1C2=C(CCCC2)C(=O)N1c1cccc(OCCBr)c1	i	7.77*
O=C(Nc1ccccc1)c1ccc2nc(-c3ccco3)c(-c3ccco3)nc2c1	-6.49*	-6.49
Cc1c(CCOC(=O)c2ccccc2)sc[n+]1CC(=O)c1ccc(Br)cc1	i	·
CC(C)n1nc(C(=O)OCn2nnc3ccccc3c2=O)c2ccccc2c1=O	i	·
COc1cc(C(F)(F)F)ccc1C(=O)NCCc1ccco1	i	0.46
Nc1cc(N)nc(SCC(=O)Nc2ccccc2N2CCOCC2)n1	i	1.15
CCOC(=O)c1c(-c2ccc(OC)cc2)csc1NC(=O)CSc1ccccc1	i	·
CC(/C=N/NC(=O)c1ccccc1F)=C\c1ccccc1	i	0.19
O=C(CC1C(=O)NCCN1Cc1c(F)cccc1Cl)NCCCN1CCCC1=O (stereo not drawn)	i	·
CCNC(=S)Nc1scc(-c2ccccc2)c1C(=O)OCC	i	12.1*
CC1CCCC(C)N1/N=C/c1cc(Br)cc(Br)c1O (stereo not drawn)	i	·
CCOC(=O)CSc1[nH]c2cc(OC)ccc2c1[N+](=O)[O-]	i	0.03

Screens from PubChem.
